Experiment [1] is described as follows: A CellTox Green Cytotoxicity Assay to monitor cytotoxicity in HepG2 cells - 8 hour (AID 1224890). Also: nearly all actives have a fitted effect of over 45% in size. Put shortly:
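First, HepG2 cells (600/well) mixed with reagent were plated; second, after 5 h at 37 C they received compounds via pintool; third, fluorescence was measured at 0 h through 40 h at 8 h intervals.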

Experiment [2] has as its target Estrogen receptor (Homo sapiens) (UniProt P03372). Kind of experiment: qHTS assay to identify small molecule antagonists of the estrogen receptor alpha (ER-alpha) signaling pathway using the BG1 cell line in the presence of 0.1 nM 17-beta-estradiol (AID 1259244). Also: nearly all actives have a fitted effect of over 50% in size. Put shortly: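 Reporter is a stably transfected luciferase under four estrogen responsive elements in VM7Luc4E2 cells expressing native full-length ER-alpha; inhibition of 0.1 nM (final) 17beta-estradiol-driven signal over 22 h is read by luminescence.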
On the technique in general: qHTS replaces the single test concentration by a dilution series.

Experiment [3] can be described thus: qHTS assay to identify small molecule phospholipidosis (PLD) inducers (AID 1259344; active = well fitted curve in the direction sought with a large enough effect; an effect the other way counts as inactive or inconclusive). Put shortly: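 Phospholipid accumulation was scored by imaging: fixed, Hoechst-counterstained HepG2 cells stained with LipidTOX Red after 24 h compound exposure at 37 C. Read-outs were pit count and pit intensity per well or per cell, with amiodarone and DMSO controls.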
Experiment [4] in a line: qHTS assay to identify small molecule HDAC inhibitors (AID 1259364).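 Also: wild-type HCT-116 cells with endogenous class I/II HDAC activity; top concentration of the series differs between compounds; nearly all actives have a fitted effect of over 45% in size.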 Put shortly: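 Quantitative high-throughput format: overnight-seeded HCT-116 cells got compounds for 2 hr at 37C; HDAC-Glo I/II reagent added, 30 min RT, luminescence measured.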
The nature of experiment [5]: qHTS assay to identify small molecule HDAC inhibitors - cell viability counter screen (AID 1259365). Also: series mostly up to about 92 µM; nearly all actives have a fitted effect of over 50% in size. Put shortly: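 Wild-type HCT-116 cells, 1,500/well, cultured overnight, then compound-treated 2 h at 37 C. Viability measured as ATP luminescence with CellTiter-Glo after 30 min at room temperature.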
A short description of experiment [6]: qHTS assay to identify small molecule agonists of the sonic hedgehog signaling (Shh) pathway - cell viability counter screen (AID 1259366). Also: nearly all actives have a fitted effect of over 50% in size. Put shortly: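 NIH/3T3-derived Gli1-Luc reporter cells, 2,000 per well, received compound after 4 h and were treated about 23 h at 37C. Viability measured in the same wells by CellTiter-Fluor fluorescence after 1 h.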
Experiment [7] is described as follows: qHTS assay to identify small molecule antagonists of the sonic hedgehog signaling (Shh) pathway - cell viability counter screen (AID 1259367). Also: nearly all actives have a fitted effect of over 55% in size. Put shortly: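 Viability was read by CellTiter-Fluor fluorescence in the same wells, reagent added 23 hr into compound treatment and incubated 1 hr at 37C. The 3T3 Gli1-Luc reporter cells (2,000/well) received conditioned medium after compound and ran 24 hr.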

Experiment [8] is described as follows: qHTS assay to identify small molecule agonists of the sonic hedgehog signaling (Shh) pathway (AID 1259368; calls by dose curve;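 also: NIH/3T3-derived 3T3Gli1-Luc cells carrying a stable Gli1-driven firefly luciferase reporter; series mostly up to about 92 µM; nearly all actives have a fitted effect of over 15% in size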). Put shortly: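 Quantitative high-throughput format using a Gli1-driven firefly luciferase reporter line derived from NIH/3T3 cells. After a 24 hr compound treatment at 37 C and 5% CO2, luminescence reported Gli1 response element activity.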
For experiment [9], the target named is Estrogen receptor beta (Homo sapiens) (UniProt Q92731). Briefly: qHTS assay to identify small molecule agonists of the estrogen receptor beta (ER-beta) signaling pathway (AID 1259377; active = well fitted activation curve with a large enough effect in the signal ratio in the repeat runs, not every such curve was filed as active; the % refers to the signal ratio). Put shortly:
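ER-beta-UAS-bla HEK293T cells in medium with 2% charcoal-stripped FBS were exposed to compounds for 16 h at 37C. Beta-lactamase reporter activity was read as fluorescence after 2 h with LiveBLAzer B/G FRET substrate at room temperature.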

The nature of experiment [10]: qHTS assay to identify small molecule agonists of the androgen receptor (AR) signaling pathway in the presence of an antagonist - cell viability counter screen (AID 1259379).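 Also: MDA-kb2 human breast cancer cells carrying an MMTV luciferase reporter; series mostly up to about 92 µM; nearly all actives have a fitted effect of over 25% in size.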 Put shortly:
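Nilutamide-containing (3.0uM final) MDA-kb2 cultures, 3,000 cells/well, were treated with compounds across 15 concentrations. After 16 hr at 37C with no CO2, cell viability was determined by CellTiter-Fluor fluorescence in the luciferase assay wells.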

Experiment [11] in a line: qHTS assay to identify small molecule agonists of the estrogen receptor beta (ER-beta) signaling pathway - cell viability counter screen (AID 1259380). Also: nearly all actives have a fitted effect of over 30% in size. Also: potency is read from the fitted curve at half-maximal effect. Put shortly: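 Steps: plate ER-beta-UAS-bla HEK293T cells, rest 6 hr; add compounds in DMSO; incubate 16 hr at 37C, 5% CO2; add FRET substrate 2 hr; add CellTiter-Glo, wait 30 min at room temperature; read luminescence.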

Experiment [12] can be described thus: qHTS assay to identify small molecule antagonists of the estrogen receptor beta (ER-beta) signaling pathway - cell viability counter screen (AID 1259382). Also: series mostly up to about 92 µM; nearly all actives have a fitted effect of over 55% in size. Put shortly: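 Viability is scored by CellTiter-Glo luminescence (30 min, room temperature) in ER-beta-UAS-bla HEK293T wells already read for reporter fluorescence. Compound exposure lasts 16 hr at 37C alongside 1nM 17-beta-estradiol in charcoal-stripped serum medium.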

Experiment [13] can be described thus: qHTS assay to identify small molecule agonists or antagonists of the thyroid stimulating hormone receptor (TSHR) signaling pathway - wild type cell line counter screen (AID 1259384; calls by dose curve). Put shortly: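 Counter screen in untransfected Hek293: compounds (15-point titration, triplicate) plus phosphodiesterase inhibitor Ro20-1724 added after 18 h plating; 30 min RT. Intracellular cAMP via competitive d2/cryptate immunoassay, 1 h incubation.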

In experiment [14] the target is Estrogen receptor beta (Homo sapiens) (UniProt Q92731). Kind of experiment: qHTS assay to identify small molecule antagonists of the estrogen receptor beta (ER-beta) signaling pathway (AID 1259378; active = well fitted inhibition curve with a large enough effect in the signal ratio in the repeat runs, not every such curve was filed as active; the % refers to the signal ratio). Put shortly:
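Antagonist mode: compounds added to beta-lactamase reporter HEK293T ER-beta-UAS cells stimulated with E2 (1nM final), 16 hr at 37C. LiveBLAzer B/G FRET substrate, 2 hours room temperature, fluorescence read-out.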

Experiment [15] can be described thus: qHTS assay to identify small molecule antagonists of the androgen receptor (AR) signaling pathway using the MDA cell line in the presence of 0.5 nM R1881 - cell viability counter screen (AID 1259242). Also: nearly all actives have a fitted effect of over 45% in size. Put shortly:
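qHTS format. MDA-kb2 (MMTV-luc, AR/GR responsive) + cpd + 0.5 nM R1881 final, 16 hr 37C/0% CO2 → CellTiter-Fluor 30 min → fluorescence intensity.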

Experiment [16] has as its target Estrogen receptor (Homo sapiens) (UniProt P03372). Kind of experiment: qHTS assay to identify small molecule agonists of the estrogen receptor alpha (ER-alpha) signaling pathway in the presence of an antagonist (AID 1259383; calls by dose curve; also: top concentration of the series differs between compounds; nearly all actives have a fitted effect of over 15% in size). Put shortly:
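Readout was ERE-driven luciferase luminescence in VM7Luc4E2 cells, which express full-length ER-alpha endogenously. Compounds were tested at 15 concentrations for 22hr alongside 10.0nM ICI-182,780 (final concentration).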

The nature of experiment [17]: qHTS assay to identify small molecule antagonists of the sonic hedgehog signaling (Shh) pathway (AID 1259369; calls by dose curve; also: nearly all actives have a fitted effect of over 45% in size). Put shortly: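 Stable Gli1-Luc reporter NIH/3T3 clone; quantitative HTS in stimulated mode with conditioned medium. Luminescence measured after 24hr compound treatment at 37 C.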
For experiment [18], the target named is Androgen receptor (Homo sapiens) (UniProt P10275). Kind of experiment: qHTS assay to identify small molecule antagonists of the androgen receptor (AR) signaling pathway using the MDA cell line in the presence of 0.5 nM R1881 (AID 1259243). Also: nearly all actives have a fitted effect of over 50% in size. Put shortly:
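Antagonist mode quantitative HTS in MDA-kb2 MMTV-luciferase cells, agonist R1881 at 0.5 nM final, 16 hr exposure at 37C and 0% CO2, luminescent detection.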

The target is the same in experiment [19]. Kind of experiment: qHTS assay to identify small molecule agonists of the androgen receptor (AR) signaling pathway in the presence of an antagonist (AID 1259381; calls by dose curve; also: nearly all actives have a fitted effect of over 15% in size). Put shortly:
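Reporter-gene luminescence from MDA-kb2 cells exposed 16hr at 37C (0% CO2) to 15-point compound titrations with 3.0uM final nilutamide as AR antagonist.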

Structures are written as SMILES. Inconclusive results are not listed. A structure can be active in one record and inactive in another. Active and inactive are the calls of the source. Unless noted, calls follow the shape of the dose curve; as a rule, active = well fitted curve in the direction sought with a large enough effect in the repeat runs; inconclusive = weak or mixed curves; inactive = no such curve, though single readings can be large; an effect the other way counts as inactive or inconclusive.

Sequence of Estrogen receptor beta (Homo sapiens) (Q92731 whole entry, looked up): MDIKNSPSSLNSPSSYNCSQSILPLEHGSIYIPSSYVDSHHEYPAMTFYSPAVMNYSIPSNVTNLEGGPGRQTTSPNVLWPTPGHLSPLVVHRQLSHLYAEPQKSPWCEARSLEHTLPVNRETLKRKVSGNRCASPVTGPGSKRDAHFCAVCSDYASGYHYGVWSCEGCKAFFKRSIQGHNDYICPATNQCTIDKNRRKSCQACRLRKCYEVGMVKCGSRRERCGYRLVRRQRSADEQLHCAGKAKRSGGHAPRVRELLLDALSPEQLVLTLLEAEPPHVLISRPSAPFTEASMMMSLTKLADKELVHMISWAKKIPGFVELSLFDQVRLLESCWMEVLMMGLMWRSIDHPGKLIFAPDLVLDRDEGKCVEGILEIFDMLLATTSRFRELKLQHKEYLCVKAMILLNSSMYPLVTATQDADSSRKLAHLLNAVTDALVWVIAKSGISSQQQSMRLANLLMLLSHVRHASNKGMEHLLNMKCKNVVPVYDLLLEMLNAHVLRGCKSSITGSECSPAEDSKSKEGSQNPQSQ
Sequence of Androgen receptor (Homo sapiens) (P10275 whole entry, looked up): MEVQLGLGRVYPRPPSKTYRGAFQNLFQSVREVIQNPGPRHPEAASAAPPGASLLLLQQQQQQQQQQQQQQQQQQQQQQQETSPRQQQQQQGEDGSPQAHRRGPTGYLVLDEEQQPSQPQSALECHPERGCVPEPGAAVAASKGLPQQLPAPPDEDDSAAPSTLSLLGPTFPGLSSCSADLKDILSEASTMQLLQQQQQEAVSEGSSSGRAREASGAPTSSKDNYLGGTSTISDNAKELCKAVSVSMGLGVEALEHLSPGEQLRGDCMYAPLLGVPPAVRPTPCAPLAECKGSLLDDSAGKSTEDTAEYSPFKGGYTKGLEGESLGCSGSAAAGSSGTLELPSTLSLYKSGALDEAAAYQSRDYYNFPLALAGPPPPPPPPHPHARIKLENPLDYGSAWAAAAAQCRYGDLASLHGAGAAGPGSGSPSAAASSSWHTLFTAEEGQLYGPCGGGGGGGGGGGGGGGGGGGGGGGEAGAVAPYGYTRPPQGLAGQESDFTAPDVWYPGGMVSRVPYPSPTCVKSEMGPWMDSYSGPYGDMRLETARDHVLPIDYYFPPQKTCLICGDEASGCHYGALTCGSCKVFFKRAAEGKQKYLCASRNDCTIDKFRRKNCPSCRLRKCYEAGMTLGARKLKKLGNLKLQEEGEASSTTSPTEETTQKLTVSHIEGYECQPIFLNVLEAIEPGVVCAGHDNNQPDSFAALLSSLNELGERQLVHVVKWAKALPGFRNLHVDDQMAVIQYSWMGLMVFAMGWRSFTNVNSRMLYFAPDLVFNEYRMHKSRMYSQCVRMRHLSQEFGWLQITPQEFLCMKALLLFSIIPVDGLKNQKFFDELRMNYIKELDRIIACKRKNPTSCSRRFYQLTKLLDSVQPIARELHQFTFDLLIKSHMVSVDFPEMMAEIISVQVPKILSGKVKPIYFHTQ
Sequence of Estrogen receptor (Homo sapiens) (P03372 whole entry, looked up): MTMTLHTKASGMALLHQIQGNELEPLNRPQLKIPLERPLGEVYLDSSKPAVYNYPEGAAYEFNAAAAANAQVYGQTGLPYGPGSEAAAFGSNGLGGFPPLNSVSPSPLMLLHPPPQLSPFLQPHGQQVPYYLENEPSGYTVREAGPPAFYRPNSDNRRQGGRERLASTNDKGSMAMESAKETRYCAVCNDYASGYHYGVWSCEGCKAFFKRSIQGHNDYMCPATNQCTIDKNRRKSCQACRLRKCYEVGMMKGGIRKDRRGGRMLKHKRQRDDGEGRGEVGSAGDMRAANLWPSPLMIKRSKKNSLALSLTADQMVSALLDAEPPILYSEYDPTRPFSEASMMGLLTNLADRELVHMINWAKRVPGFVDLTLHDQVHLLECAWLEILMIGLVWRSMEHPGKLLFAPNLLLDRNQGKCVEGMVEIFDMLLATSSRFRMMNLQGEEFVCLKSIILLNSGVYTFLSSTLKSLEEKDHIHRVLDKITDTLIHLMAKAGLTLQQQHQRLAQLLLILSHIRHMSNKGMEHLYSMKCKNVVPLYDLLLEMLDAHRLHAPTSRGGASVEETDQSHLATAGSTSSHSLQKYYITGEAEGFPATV

`CN(C)c1ccc(O)c2c1C[C@H]1C[C@H]3[C@H](N(C)C)C(=O)C(C(N)=O)=C(O)[C@@]3(O)C(=O)C1=C2O`: the call in [1], in experiment [3], in experiment [5], in [8], in [12] and in experiment [13] was inactive. The Potency result in experiment [2], in [4], in [6], in experiment [7], in [9] and in experiment [10] was “inactive” in each case. For the same compound, the Potency in experiment [11] is 86.3 µM (active) and inactive.
On to `N#Cc1ccccc1`, for which the call in [1], in experiment [5], in [8], in experiment [12] and in experiment [13] was inactive. For the same compound, the Potency entry in [4], in [6], in experiment [7], in experiment [9], in experiment [14] and in experiment [10] was “inactive” throughout. For the same compound, the Potency entry in experiment [11] was “inactive”.
As to `CC(=O)OCCOC(C)=O`, the compound was called inactive in experiment [1], in [5], in [8], in experiment [12] and in experiment [13]. In addition, the Potency entry in experiment [15], in experiment [2], in experiment [4], in experiment [6], in experiment [7] and in [9] was “inactive” each time. For the same compound, the Potency result in experiment [14], in experiment [10] and in [11] was “inactive” in each case.
`O=c1[nH]cnc2[nH]ncc12`: the call in experiment [1], in [3], in experiment [5], in [8] and in experiment [12] was inactive. For the same compound, the Potency result in [15], in [2], in experiment [4], in experiment [6], in [7] and in [9] was “inactive” throughout. For the same compound, the Potency entry in experiment [10], in [11] and in [16] was “inactive” in each case.
As to `CC(C)=CCl`, the compound was called inactive in [1], in experiment [5], in experiment [8], in [12] and in [13]. Moreover, the Potency entry in [2], in experiment [4], in experiment [6], in [7], in [17] and in [10] was “inactive” throughout. For the same compound, the Potency entry in [11] and in experiment [16] was “inactive” in each case.
Regarding `C[Si]1(C)O[Si](C)(C)O[Si](C)(C)O[Si](C)(C)O1`, the result in [1], in experiment [5], in experiment [8], in experiment [12] and in experiment [13] was inactive. Further, the Potency result in experiment [15], in experiment [2], in experiment [4], in experiment [6], in experiment [7] and in experiment [17] was “inactive” each time. For the same compound, the Potency result in experiment [9], in experiment [14], in experiment [10], in experiment [11] and in [16] was “inactive” throughout.
In the case of `COC(=O)c1cccnc1`, the compound was classed as inactive in experiment [1], in [3], in [5], in [8], in experiment [12] and in [13]. Moreover, the Potency result in experiment [18], in experiment [4], in [6], in experiment [7], in [17] and in [10] was “inactive” each time. Moreover, the Potency result in experiment [11] and in [19] was “inactive” throughout.
On to `COc1ccc(CCC(C)=O)cc1`, for which the result in experiment [1], in experiment [5], in [8], in [12] and in [13] was inactive. The Potency result in experiment [15], in experiment [4], in experiment [6], in experiment [7], in experiment [9] and in experiment [14] was “inactive” in each case. The Potency entry in experiment [10] and in experiment [11] was “inactive” each time.
Regarding `COCCOC(=O)c1ccccc1C(=O)OCCOC`, the result in experiment [1], in experiment [5], in experiment [8], in experiment [12] and in experiment [13] was inactive. In addition, the Potency result in experiment [4], in experiment [6], in [7], in [17], in [9] and in [10] was “inactive” each time. Further, the Potency entry in [11] was “inactive”.

(Values after PubChem BioAssay (Tox21).)
